Bioassay records (PubChem BioAssay)
Most compounds without a hit are left out; they make up all but 4.3% or so of the library.
DRD3 agonist: qHTS of D3 Dopamine Receptor Agonist: qHTS. D3R DiscoveRx beta-arrestin cells, luminescence, 90 min. 410,000 compounds, 0.58% hits. max activation, %; in the data active means max activation above about 30%; further: 0% is about no effect
Target sequence (P35462 whole entry, looked up): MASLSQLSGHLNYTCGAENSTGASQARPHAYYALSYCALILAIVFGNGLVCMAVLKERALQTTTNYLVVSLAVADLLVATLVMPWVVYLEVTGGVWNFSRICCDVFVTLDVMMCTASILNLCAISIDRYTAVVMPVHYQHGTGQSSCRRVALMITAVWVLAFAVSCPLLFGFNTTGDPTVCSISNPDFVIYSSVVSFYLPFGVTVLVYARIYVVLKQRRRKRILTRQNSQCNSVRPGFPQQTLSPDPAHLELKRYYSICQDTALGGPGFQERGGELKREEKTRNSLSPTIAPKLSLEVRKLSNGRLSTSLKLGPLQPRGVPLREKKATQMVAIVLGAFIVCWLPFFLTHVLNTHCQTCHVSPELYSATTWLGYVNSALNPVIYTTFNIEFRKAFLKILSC
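Agonist-mode cell screen: cells plated at 1500/well and incubated overnight at 37 °C, then exposed to library compounds for 90 min at 37 °C. Detection reagent was added for 30–60 min at room temperature, and luminescence was read.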
DRD3 antagonist: qHTS of D3 Dopamine Receptor Antagonist: qHTS; D(3) dopamine receptor (Homo sapiens), P35462; D3R cells, DiscoveRx beta-arrestin luminescence, antagonist mode; stronger effect = lower value; max response, negative = inhibition, %; 360,000 compounds, 2.5% hits; AID 652054, 2013; in the data active means max response below about -50%; inconclusive means no clear call, values can overlap the other calls; further: on the % scale 0 is the no-effect control and ±100 the full control effect
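Cells plated overnight at 1500 cells/well, then exposed to library compounds with dopamine controls for 90 minutes at 37 degrees C. DiscoveRx reagent added for 30–60 minutes at room temperature; luminescence read, quantitative HTS format.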
GLP1R ag: qHTS of GLP-1 Receptor Agonists; 380,000 compounds, 0.007% hits; AID 624172, 2012; HEK293 GLP-1R CRE-luciferase, luminescence, 4-6 h; cells express a hypersensitive GLP-1R form; Glucagon-like peptide 1 receptor (Homo sapiens), P43220; Potency, µM (top dose mostly 45.6 µM), for the others: at the highest dose activation, actives largely listed as activators; further: potency means the concentration at half of the fitted maximal effect; % of control where 0% means no effect
GLP-1R inv ag: qHTS of GLP-1 Receptor Inverse Agonists (Inhibition Mode). 410,000 compounds, 1.6% hits. Glucagon-like peptide 1 receptor (Homo sapiens), P43220. HEK293 GLP-1R CRE-luciferase, luminescence, 24 h; GLP-1R form is constitutively active. Potency, µM (highest dose often 38.3 µM), for the others: at the highest dose activity change, negative = inhibition, actives largely listed as inhibitors; further: potency means the concentration at half of the fitted maximal effect; on the % scale 0 is the no-effect control and ±100 the full control effect; nearly all actives have a fitted effect of over 55% in size
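Constitutively active GLP-1R drives a cAMP-responsive luciferase in stably transfected HEK293 cells; test compounds are added after overnight (12 h) attachment and left 24 hr, and signal loss in luminescence marks inhibition.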
Active calls of the source: *. Unless noted, the call rests on the fitted dose curve; in most records, active means well fitted curve in the direction sought with a large enough effect; inconclusive means small, poorly fitted or top-dose-only effect, or another doubt; inactive means no such curve, though single readings can be large; an effect the other way counts as inactive or inconclusive.

How did O=C(CCl)N(Cc1cc(=O)[nH]c2ccccc12)c1ccccc1 do in these assays?
DRD3 agonist: -2; DRD3 antagonist: -1; GLP1R ag: -8%; GLP-1R inv ag: 2.8µM*

How did Cc1ccc(/C=C/c2onc(C)c2S(=O)(=O)N2CCC(C(=O)Nc3ccccc3C(F)(F)F)CC2)cc1 do in these assays?
DRD3 agonist: 1; GLP1R ag: -2%; GLP-1R inv ag: 14%

How did CC(C)(CO)Cc1cc(C(C)(C)C)c(O)c(C(C)(C)C)c1 do in these assays?
DRD3 agonist: 11; DRD3 antagonist: 21; GLP1R ag: inconclusive; GLP-1R inv ag: 7.1µM*

Results for CC(/C=N/NC(=O)c1nnn(-c2nonc2N)c1CN(C)C)=C\c1ccco1 ?
DRD3 agonist: 15; DRD3 antagonist: -17; GLP1R ag: -1%; GLP-1R inv ag: 9%

Results for CCSC1=NC2(CCN(C(=O)NC3CCCCC3)CC2)N=C1c1ccc(Cl)cc1 ?
DRD3 agonist: 7; GLP-1R inv ag: 5%

What do the screens show for `O=C(/C=C/c1ccc([N+](=O)[O-])cc1)NCc1ccccn1`?
DRD3 agonist: 1; DRD3 antagonist: 0; GLP1R ag: 7%; GLP-1R inv ag: 9%

Results for Cc1cccc(N2CCN(C(=O)Cn3ncc4c3-c3ccccc3OC4)CC2)c1C ?
DRD3 agonist: 13; GLP-1R inv ag: inconclusive

How did O=c1c2cnn(-c3ccccc3)c2nc(-c2cccs2)n1-c1ccc(Cl)cc1 do in these assays?
DRD3 agonist: -10; DRD3 antagonist: inconclusive; GLP1R ag: 3%; GLP-1R inv ag: 3%

What do the screens show for `CC1CCN(S(=O)(=O)c2ccc3c(c2)N(CC(=O)NC(C)c2ccccc2)C(=O)CS3)CC1` (stereo not given)?
DRD3 agonist: -9; GLP-1R inv ag: -30%

How did CCC(=O)N1CCc2cc(Br)cc(S(=O)(=O)CCC(=O)N(C)c3cccc(C)c3)c21 do in these assays?
DRD3 agonist: 8; GLP-1R inv ag: 1%

Results for CC1(C)S[C@@H]2[C@H](NC(=O)[C@H](N)c3ccccc3)C(=O)N2[C@H]1C(=O)OCOC(=O)[C@@H]1N2C(=O)C[C@H]2S(=O)(=O)C1(C)C ?
DRD3 agonist: -4

What do the screens show for `O=C(OCc1ccccc1)N(CCF)c1cn(Cc2ccccc2)c(=O)n(Cc2ccccc2)c1=O`?
DRD3 agonist: -3; DRD3 antagonist: -11; GLP1R ag: 18%; GLP-1R inv ag: 10µM*

What do the screens show for `Cc1ccc2c(c1)C(=O)OC(C(=O)Nc1ncc(Cc3ccc(C(C)C)cc3)s1)C2` (stereo not given)?
DRD3 agonist: -8; GLP1R ag: 12%; GLP-1R inv ag: -7%

How did Cc1ccccc1N1CCN(C2CCCN(C(=O)CCC3(C)CC3)C2)CC1 (stereo not given) do in these assays?
DRD3 agonist: -7; DRD3 antagonist: -64*; GLP1R ag: 12%; GLP-1R inv ag: inconclusive

How did Cc1cccn2c(=O)c3cc(C(=O)NCCc4ccccc4)c(=N)n(Cc4ccco4)c3nc12 do in these assays?
DRD3 agonist: -16; DRD3 antagonist: -100*; GLP1R ag: 4%; GLP-1R inv ag: 192%

Results for N#C/C(=C/C1=C(N2CCOCC2)C(=C/c2cccc([N+](=O)[O-])c2)/CC1)C(=O)Nc1ccccc1F ?
DRD3 agonist: 39*; DRD3 antagonist: -17; GLP1R ag: -12%; GLP-1R inv ag: 4%

Results for O=[N+]([O-])c1ccc(O)c(C=Nc2ccc3c(c2)OCO3)c1 ?
DRD3 agonist: -12; DRD3 antagonist: -68*; GLP1R ag: 6%; GLP-1R inv ag: 3%

Results for COc1ccc(OCCN2CCOCC2)cc1 ?
DRD3 agonist: 1; DRD3 antagonist: 9; GLP1R ag: -3%; GLP-1R inv ag: 9%

How did O=C(CCl)N1N=C(c2ccco2)CC1c1cccs1 (stereo not given) do in these assays?
DRD3 agonist: 0; DRD3 antagonist: 0; GLP1R ag: -21%; GLP-1R inv ag: 0%

How did CC1(C(=O)NS(=O)(=O)c2cccc(F)c2)CCN1C(=O)CC1CCCCC1 (stereo not given) do in these assays?
DRD3 agonist: 30*; DRD3 antagonist: 14; GLP1R ag: 0%; GLP-1R inv ag: 25%

How did COc1ccc(CN2CCN(Cc3ccc(C)cc3)C(CCO)C2)cc1OC (stereo not given) do in these assays?
DRD3 agonist: -15; DRD3 antagonist: -18; GLP1R ag: 3%; GLP-1R inv ag: 4%

How did Cc1ccc2c(c1)c1c(n2CC(O)Cn2c(C)nc3ccccc32)/C(=N\O)CCC1 (stereo not given) do in these assays?
DRD3 agonist: 0; DRD3 antagonist: 54; GLP1R ag: -12%; GLP-1R inv ag: 10µM*

How did COc1ccc(/C=C/C(=O)NC(=S)N2CCN(c3ccccc3OC)CC2)cc1 do in these assays?
DRD3 agonist: -16; DRD3 antagonist: -50*; GLP1R ag: 3%; GLP-1R inv ag: -9%

How did COc1ccc(C(=O)c2oc3ccccc3c2NC(=O)c2nc(SC)ncc2Cl)cc1Cl do in these assays?
DRD3 agonist: 7; GLP-1R inv ag: 12%

Results for NC(=S)NN=C1CCCCCCCC1 ?
DRD3 agonist: -11; DRD3 antagonist: -9; GLP1R ag: 0%; GLP-1R inv ag: inconclusive

Results for CN1CCN(c2nc(-c3cccs3)cc(C(F)(F)F)n2)CC1 ?
DRD3 agonist: -5; DRD3 antagonist: -94*; GLP1R ag: 7%; GLP-1R inv ag: inconclusive

Results for Cc1ccccc1OCC(=O)OCc1cc(=O)n2nc(C3CCCCC3)sc2n1 ?
DRD3 agonist: 9; GLP-1R inv ag: 8%

What do the screens show for `Cc1nc2c(=O)n(C)c(=O)[nH]c2n1Cc1ccccc1`?
DRD3 agonist: -2; DRD3 antagonist: -62*; GLP1R ag: 0%; GLP-1R inv ag: 5%

Results for CCOC(=O)C1CCCN(Cc2cccc(Cl)c2)C1 (stereo not given) ?
DRD3 agonist: -57; DRD3 antagonist: -61*; GLP1R ag: 5%; GLP-1R inv ag: 0%

Results for CC(=O)c1cccc(NC(=O)CCS(=O)(=O)c2cc(Br)cc3c2N(C(=O)C2CC2)CC3)c1 ?
DRD3 agonist: -20; GLP-1R inv ag: 1%

How did CCOC(=O)[C@@H]1[C@H]2COc3ccc(Br)cc3[C@H]2N2C(=O)N(c3ccc(OC)cc3)C(=O)[C@]12C do in these assays?
DRD3 agonist: -14; DRD3 antagonist: -62*; GLP1R ag: -4%; GLP-1R inv ag: -1%

Results for Cc1cccc(NC(=O)C2CCN(S(=O)(=O)c3ccc4c(c3)OCCO4)CC2)n1 ?
DRD3 agonist: -5; DRD3 antagonist: -54*; GLP1R ag: -5%; GLP-1R inv ag: 1%

How did O=C(CN1C2=NCCCN2c2ccccc21)c1ccc(Br)s1 do in these assays?
DRD3 agonist: -16; DRD3 antagonist: -54*; GLP1R ag: -4%; GLP-1R inv ag: inconclusive
